In article PMC11006913:
Where a chain is given by its changes, count along the chain named.

What was measured:
Assay in all cases: PBM; 200 nM protein, PBS
Conditions in all cases: dsDNA, one strand shown
[1] = biological target: HOXB4 (Homo sapiens, UniProt P17483 148-234)
[2] = biological target: HOXB9 (Homo sapiens, UniProt P17482 171-250, T197M)
[3] = biological target: HOXA2 (Homo sapiens, UniProt O43364 129-215, R185T)
[4] = biological target: HOXB4 (Homo sapiens, UniProt P17483 148-234, V174I)
Chain of HOXB4 (Homo sapiens, UniProt P17483 148-234, V174I) (P17483 148-234 V174I): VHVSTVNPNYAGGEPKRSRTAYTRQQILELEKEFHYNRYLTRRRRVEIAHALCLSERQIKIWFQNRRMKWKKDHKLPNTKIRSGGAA

[5] = biological target: HOXA2 (Homo sapiens, UniProt O43364 129-215, R185K)
Chain of HOXA2 (Homo sapiens, UniProt O43364 129-215, R185K) (O43364 129-215 R185K): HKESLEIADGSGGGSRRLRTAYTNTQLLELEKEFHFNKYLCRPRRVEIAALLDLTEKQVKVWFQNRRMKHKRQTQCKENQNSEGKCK

[6] = biological target: HOXA2 (Homo sapiens, UniProt O43364 129-215, Y150S)
Chain of HOXA2 (Homo sapiens, UniProt O43364 129-215, Y150S) (O43364 129-215 Y150S): as the sequence (O43364 129-215 R185K) above, with Y22S, K57R counted along it

[7] = biological target: HOXA2 (Homo sapiens, UniProt O43364 129-215)
Chain of HOXA2 (Homo sapiens, UniProt O43364 129-215) (O43364 129-215): as the sequence (O43364 129-215 R185K) above, with K57R counted along it

[8] = biological target: T1, VENTX (Homo sapiens, UniProt O95231 78-163, R121Q)
T1 sequence: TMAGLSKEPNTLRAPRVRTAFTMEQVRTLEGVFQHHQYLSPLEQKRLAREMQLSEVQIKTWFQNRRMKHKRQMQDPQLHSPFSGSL

[9] = biological target: HOXA4 (Homo sapiens, UniProt Q00056 201-287, W262R)
Chain of HOXA4 (Homo sapiens, UniProt Q00056 201-287, W262R) (Q00056 201-287 W262R): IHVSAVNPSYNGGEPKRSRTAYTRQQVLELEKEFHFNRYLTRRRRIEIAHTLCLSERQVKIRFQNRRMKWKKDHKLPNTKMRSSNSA

[10] = biological target: T2, VENTX (Homo sapiens, UniProt O95231 78-163)
T2 sequence: T1 sequence with Q44R

[11] = biological target: T3, VENTX (Homo sapiens, UniProt O95231 78-163, Y115F)
T3 sequence: T1 sequence with Y38F, Q44R

[12] = biological target: HOXA4 (Homo sapiens, UniProt Q00056 201-287, R217L)
Chain of HOXA4 (Homo sapiens, UniProt Q00056 201-287, R217L) (Q00056 201-287 R217L): as the sequence (Q00056 201-287 W262R) above, with R17L, R62W counted along it

[13] = biological target: HOXA4 (Homo sapiens, UniProt Q00056 201-287)
Chain of HOXA4 (Homo sapiens, UniProt Q00056 201-287) (Q00056 201-287): as the sequence (Q00056 201-287 W262R) above, with R62W counted along it

[14] = biological target: VAX1 (Homo sapiens, UniProt Q5SQQ9 86-172)
Chain of VAX1 (Homo sapiens, UniProt Q5SQQ9 86-172) (Q5SQQ9 86-172): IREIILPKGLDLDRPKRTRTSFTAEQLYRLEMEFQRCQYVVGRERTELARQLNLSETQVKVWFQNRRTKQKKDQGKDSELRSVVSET

[15] = biological target: VAX1 (Homo sapiens, UniProt Q5SQQ9 86-172, T142I)
Chain of VAX1 (Homo sapiens, UniProt Q5SQQ9 86-172, T142I) (Q5SQQ9 86-172 T142I): as the sequence (Q5SQQ9 86-172) above, with T57I counted along it

[16] = biological target: HOXA4 (Homo sapiens, UniProt Q00056 201-287, W262F)
Chain of HOXA4 (Homo sapiens, UniProt Q00056 201-287, W262F) (Q00056 201-287 W262F): as the sequence (Q00056 201-287 W262R) above, with R62F counted along it

[17] = biological target: VAX1 (Homo sapiens, UniProt Q5SQQ9 86-172, K157R)
Chain of VAX1 (Homo sapiens, UniProt Q5SQQ9 86-172, K157R) (Q5SQQ9 86-172 K157R): as the sequence (Q5SQQ9 86-172) above, with K72R counted along it

Chain of HOXA2 (Homo sapiens, UniProt O43364 129-215, R185T) (O43364 129-215 R185T): as the sequence (O43364 129-215 R185K) above, with K57T counted along it
Chain of HOXB4 (Homo sapiens, UniProt P17483 148-234) (P17483 148-234): as the sequence (P17483 148-234 V174I) above, with I27V counted along it
Chain of HOXB9 (P17482 171-250 T197M): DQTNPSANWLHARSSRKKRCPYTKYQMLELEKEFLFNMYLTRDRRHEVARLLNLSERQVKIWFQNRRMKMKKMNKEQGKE

Row | Sequence | binding signal [1] | binding signal [2] | binding signal [3] | binding signal [4] | binding signal [5] | binding signal [6] | binding signal [7] | binding signal [8] | binding signal [9] | binding signal [10] | binding signal [11] | binding signal [12] | binding signal [13] | binding signal [14] | binding signal [15] | binding signal [16] | binding signal [17]
1 | CCCCCTCG | 7.86 upbm affinity estimate (log intensity, higher = more binding, comparable within an allelic series) | 8.45 upbm affinity estimate (log intensity, higher = more binding, comparable within an allelic series) | 7.09 upbm affinity estimate (log intensity, higher = more binding, comparable within an allelic series) | 7.85 upbm affinity estimate (log intensity, higher = more binding, comparable within an allelic series) | 10.2 upbm affinity estimate (log intensity, higher = more binding, comparable within an allelic series) | 10.3 upbm affinity estimate (log intensity, higher = more binding, comparable within an allelic series) | 7.14 upbm affinity estimate (log intensity, higher = more binding, comparable within an allelic series) | – | – | – | – | – | – | – | – | – | –
2 | ACTAATGA | 13.4 upbm affinity estimate (log intensity, higher = more binding, comparable within an allelic series) | – | 13.3 upbm affinity estimate (log intensity, higher = more binding, comparable within an allelic series) | 14 upbm affinity estimate (log intensity, higher = more binding, comparable within an allelic series) | 13.6 upbm affinity estimate (log intensity, higher = more binding, comparable within an allelic series) | 10.9 upbm affinity estimate (log intensity, higher = more binding, comparable within an allelic series) | 12.9 upbm affinity estimate (log intensity, higher = more binding, comparable within an allelic series) | 12.1 upbm affinity estimate (log intensity, higher = more binding, comparable within an allelic series) | 10.8 upbm affinity estimate (log intensity, higher = more binding, comparable within an allelic series) | 12.7 upbm affinity estimate (log intensity, higher = more binding, comparable within an allelic series) | 12 upbm affinity estimate (log intensity, higher = more binding, comparable within an allelic series) | 12.2 upbm affinity estimate (log intensity, higher = more binding, comparable within an allelic series) | 14.1 upbm affinity estimate (log intensity, higher = more binding, comparable within an allelic series) | 13.5 upbm affinity estimate (log intensity, higher = more binding, comparable within an allelic series) | 13.3 upbm affinity estimate (log intensity, higher = more binding, comparable within an allelic series) | 12.3 upbm affinity estimate (log intensity, higher = more binding, comparable within an allelic series) | 13.3 upbm affinity estimate (log intensity, higher = more binding, comparable within an allelic series)
3 | CCCATTAA | 13 upbm affinity estimate (log intensity, higher = more binding, comparable within an allelic series) | 10.1 upbm affinity estimate (log intensity, higher = more binding, comparable within an allelic series) | 12.5 upbm affinity estimate (log intensity, higher = more binding, comparable within an allelic series) | 13.5 upbm affinity estimate (log intensity, higher = more binding, comparable within an allelic series) | 13.1 upbm affinity estimate (log intensity, higher = more binding, comparable within an allelic series) | 10.7 upbm affinity estimate (log intensity, higher = more binding, comparable within an allelic series) | 12.1 upbm affinity estimate (log intensity, higher = more binding, comparable within an allelic series) | 12.1 upbm affinity estimate (log intensity, higher = more binding, comparable within an allelic series) | 10.4 upbm affinity estimate (log intensity, higher = more binding, comparable within an allelic series) | 13.1 upbm affinity estimate (log intensity, higher = more binding, comparable within an allelic series) | 12 upbm affinity estimate (log intensity, higher = more binding, comparable within an allelic series) | 11.9 upbm affinity estimate (log intensity, higher = more binding, comparable within an allelic series) | 13.7 upbm affinity estimate (log intensity, higher = more binding, comparable within an allelic series) | 12.9 upbm affinity estimate (log intensity, higher = more binding, comparable within an allelic series) | 12.5 upbm affinity estimate (log intensity, higher = more binding, comparable within an allelic series) | 11.1 upbm affinity estimate (log intensity, higher = more binding, comparable within an allelic series) | 12.6 upbm affinity estimate (log intensity, higher = more binding, comparable within an allelic series)
4 | ATCGATTA | 13.1 upbm affinity estimate (log intensity, higher = more binding, comparable within an allelic series) | – | 12.6 upbm affinity estimate (log intensity, higher = more binding, comparable within an allelic series) | 13.8 upbm affinity estimate (log intensity, higher = more binding, comparable within an allelic series) | 13.1 upbm affinity estimate (log intensity, higher = more binding, comparable within an allelic series) | – | – | 11.7 upbm affinity estimate (log intensity, higher = more binding, comparable within an allelic series) | – | 12.6 upbm affinity estimate (log intensity, higher = more binding, comparable within an allelic series) | 11.3 upbm affinity estimate (log intensity, higher = more binding, comparable within an allelic series) | 12 upbm affinity estimate (log intensity, higher = more binding, comparable within an allelic series) | – | – | – | 11 upbm affinity estimate (log intensity, higher = more binding, comparable within an allelic series) | –
5 | CGCAGACC | 7.32 upbm affinity estimate (log intensity, higher = more binding, comparable within an allelic series) | – | – | 7.36 upbm affinity estimate (log intensity, higher = more binding, comparable within an allelic series) | – | – | – | 8.16 upbm affinity estimate (log intensity, higher = more binding, comparable within an allelic series) | – | 7.99 upbm affinity estimate (log intensity, higher = more binding, comparable within an allelic series) | 8.12 upbm affinity estimate (log intensity, higher = more binding, comparable within an allelic series) | – | – | – | – | – | –
